Assay outcomes: PubChem BioAssay, Broad Institute
Yp Topo-I inh – inhibitors of Yersinia pestis topoisomerase I. Y. pestis Topo-I cleavage product accumulation, plate reader. AID 504884. activity, % at 10 µM. hit rate 0.064% among 360,000; in the data active means activity above about 50%, passing the limit was not always enough
BioA inh-1 – blocks M. tuberculosis BioA enzyme activity; purified M. tuberculosis BioA enzyme, plate reader; inhibition, % at 9.99 µM; hit rate 0.096% among 360,000; in the data active means inhibition above about 40%
PfHsp40 rescue – rescue of PfHsp40-mediated yeast toxicity | S. cerevisiae expressing PfHsp40, growth rescue, ATP luminescence | growth rescue, % at 12.5 µM | hit rate 0.68% among 340,000 | AID 504582; in the data active means growth rescue above about 28%, passing the limit was not always enough;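 further: yeast W303a lacking pdr1 and pdr3 grown in galactose medium; growth measured after three days at 30 °C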
FadD28 FP inh – inhibitors of Mycobacterium tuberculosis FadD28 bisubstrate binding | hit rate 0.22% among 360,000 | inhibition, % at 12.5 µM | FadD28 bisubstrate probe binding, fluorescence polarization; in the data active means inhibition above about 8.5%, passing the limit was not always enough
PrP UTR inh – suppresses PrP 5' UTR mRNA reporter expression. hit rate 0.35% among 340,000. AID 488862. cell-based PrP 5' UTR mRNA reporter, plate reader. inhibition, % (test concentration not listed); in the data active means inhibition above about 52%; further: 0 = median of the neutral control wells
BioA inh-2 – blocks M. tuberculosis BioA aminotransferase. shares compounds with BioA inh-1. purified BioA enzyme, plate reader, dose response. max activity, %. 310 tested, under 10 active. AID 651679;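 further: top concentration of the dilution series was 10 µM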
Target sequence (P9WQ81 whole entry, looked up): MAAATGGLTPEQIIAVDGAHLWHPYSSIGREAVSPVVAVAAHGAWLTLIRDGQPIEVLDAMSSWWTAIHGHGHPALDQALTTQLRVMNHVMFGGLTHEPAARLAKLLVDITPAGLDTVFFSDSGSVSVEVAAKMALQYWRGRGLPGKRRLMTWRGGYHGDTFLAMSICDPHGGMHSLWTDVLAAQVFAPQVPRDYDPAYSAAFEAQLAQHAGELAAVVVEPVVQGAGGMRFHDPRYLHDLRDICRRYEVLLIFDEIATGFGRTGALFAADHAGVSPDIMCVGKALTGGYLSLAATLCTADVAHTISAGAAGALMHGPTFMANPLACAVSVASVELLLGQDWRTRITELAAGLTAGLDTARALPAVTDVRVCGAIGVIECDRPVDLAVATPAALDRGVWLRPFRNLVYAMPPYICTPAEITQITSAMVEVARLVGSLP
HepG2 tox 2 – cytotoxicity in HepG2 cells; shares compounds with BioA inh-1; plate reader; AID 651898; 310 tested, under 10 active; max activity, %
NIH3T3 tox 5 – NIH3T3 viability loss; shares compounds with BioA inh-1; NIH3T3 cytotoxicity, plate reader; activity change, negative = cytotoxicity, % at 26 µM; 310 tested, under 10 active; AID 651900
* marks the source's active call; other numbers are inactive results; i = inactive; nt = no result given; [ ] = dose if it differs, or a comment. Rows were chosen to be rich in hits. Some 1.1% of all compounds tested hit in one or more screens of this group. Unless noted, how the calls were made is not given here.

SMILES	Yp Topo-I inh	BioA inh-1	PfHsp40 rescue	FadD28 FP inh	PrP UTR inh	BioA inh-2	HepG2 tox 2	NIH3T3 tox 5
Cc1noc(C)c1NC(=O)N(C)C[C@@H]1Oc2cc(C#CCC3CCCC3)ccc2S(=O)(=O)N([C@H](C)CO)C[C@@H]1C	nt	1	nt	nt	nt	nt	nt	nt
O=C(CSc1nc2c(c(=O)n1-c1ccccc1)SCC2)N1CCN(c2ccccc2)CC1	33	47*	-2	0	-3	-2	-9	-5
CC(C)[C@H](NC(=O)[C@@H]1Cc2c([nH]c3ccccc23)C2c3ccccc3C(=O)N21)C(=O)N1CCC[C@H]1C(=O)O (some centres not stated)	-2	1	nt	-1	nt	nt	nt	nt
Cc1ccc(S(=O)(=O)N(CC(=O)Nc2cccc(C(F)(F)F)c2)C(=O)N2CCN(C)CC2)cc1	-7	-1	2	0	-4	nt	nt	nt
COC(=O)C1CCN(C(c2ccc(OC)c(OC)c2)c2sc3nc(C)nn3c2O)CC1 (configuration not stated)	-4	45*	1	0	-12	-8	14	-7
CO[C@@H](CN(C)S(=O)(=O)c1cn(C)cn1)[C@@H](C)CN(C(=O)Nc1ccc(F)cc1)[C@H](C)CO	nt	-2	nt	nt	nt	nt	nt	nt
CN(C)c1ccc2nc3ccc(=[N+](C)C)cc-3sc2c1	3	nt	0	2	-51	nt	nt	nt
O=C(Nc1cccnc1)C1CCN(S(=O)(=O)c2ccc(Cl)cc2)CC1	-3	85*	-1	-1	-10	-9	-13	-2
NC(=S)N/N=C/c1coc2cc(Br)ccc2c1=O	7	nt	0	-3	-30	nt	nt	nt
O=C(CN1C(=O)/C(=C/c2cccc(Br)c2)SC1=S)Nc1cccnc1	17	88*	0	0	-20	5	4	0
Cn1nnc2cc(C(=O)N3CCC(c4ccccc4)C3)ccc21 (configuration not stated)	1	66*	-1	-2	-19	-10	-13	-8
O=C1CCCc2c1cc(C(=O)NCc1ccco1)c(=O)n2-c1ccc(Cl)cc1	4	50*	0	2	-31	3	21	2
C/C=C(/C)C(=O)OC(C)(C)[C@@H]1Cc2c(ccc3ccc(=O)oc23)O1	31	53*	1	-4	-50	4	15	3
COc1ccc(-c2ccc3c(c2)[C@H]2[C@H](CCN2C(=O)Cc2cccnc2)[C@H](CO)N3C)cc1	nt	43*	nt	nt	nt	5	i	-15
CC(=O)N1CCCCN2[C@H](CO)[C@H](c3ccc(-c4ccncc4)cc3)[C@@H]2C1	nt	3	nt	nt	nt	nt	nt	nt
CCn1c(-c2cc(-c3ccc(OC(C)C)cc3)nc3ccccc23)n[nH]c1=S	9	3	-1	-3	-68	nt	nt	nt
O=C(Nc1cccnc1)c1ccc(Cl)c(Cl)c1	-10	60*	1	0	-16	-6	13	2
CCN(CC)c1ccc2cc(C(=O)c3cccs3)c(=O)oc2c1	nt	91*	nt	1	nt	-7	49	-9
O=C(CSc1nncs1)N1c2ccccc2Sc2ccccc21	-4	44*	1	-14	-2	-2	-12	-3
COc1ccc(Cl)cc1-c1n[nH]c(=S)n1C1CCCCC1	11	2	2	0	7	nt	nt	nt
CCC(=O)N1CC[C@@H]2[C@H]1c1cc(-c3cccc(F)c3)ccc1N(C)[C@H]2CO	nt	42*	nt	nt	nt	-5	i	-2
O=C(C[C@H]1CC[C@H](NC(=O)c2ccccc2)[C@@H](CO)O1)NCCc1ccncc1	nt	-3	nt	nt	nt	nt	nt	nt
O=C1CCCc2c1cc(C(=O)NCCCN1CCOCC1)c(=O)n2-c1ccc(Cl)cc1	12	45*	-1	1	-19	-5	-4	-2
Cn1ncc2cc3c(Nc4ccc(Cl)cc4)cccc3nc21	nt	81*	nt	0	nt	-4	-9	-3
O=C(N[C@H]1CC[C@@H](CCn2cc(-c3cccnc3)nn2)O[C@H]1CO)c1ccccc1F	nt	47*	nt	nt	nt	3	i	2
SMILES	Yp Topo-I inh	BioA inh-1	PfHsp40 rescue	FadD28 FP inh	PrP UTR inh	BioA inh-2	HepG2 tox 2	NIH3T3 tox 5
CC(C)NC(=O)N(C)C[C@H]1Oc2ccc(NC(=O)Nc3ccc4c(c3)OCO4)cc2CC(=O)N([C@@H](C)CO)C[C@H]1C	nt	1	nt	nt	nt	nt	nt	nt
CCCNC(=O)C[C@@H]1CC[C@H]2[C@@H](COC[C@@H](O)CN2Cc2ccc(Cl)c(Cl)c2)O1	nt	0	nt	nt	nt	nt	nt	nt
COc1ccc(NC(=O)CC2Sc3ncnn3C2=O)cc1 (configuration not stated)	5	4	1	0	-8	nt	nt	nt
C[C@@H]1CN([C@H](C)CO)C(=O)CCCn2nncc2CO[C@@H]1CN(C)S(=O)(=O)c1ccc(-c2ccccc2)cc1	nt	1	nt	nt	nt	nt	nt	nt
Cc1noc(C)c1S(=O)(=O)Nc1ccc2c(c1)C(=O)N([C@@H](C)CO)C[C@H](C)[C@@H](CN(C)C(=O)Nc1ccccc1)O2	nt	-4	nt	nt	nt	nt	nt	nt
O=C(NCC[C@@H]1CC[C@H](NC(=O)C2CCCC2)[C@H](CO)O1)c1cnccn1	nt	-1	nt	nt	nt	nt	nt	nt
COCCN1C(=O)c2ccc(C(=O)Nc3cccnc3)cc2C1=O	-6	59*	2	-3	-8	-7	-12	3
COc1ccccc1S(=O)(=O)N1CC[C@@H]2[C@H](CO)Nc3ccc(-c4ccccc4)cc3[C@@H]21	nt	43*	nt	nt	nt	5	i	-4[23.5 µM]
O=C(C[C@H]1C=C[C@@H](NC(=O)Nc2ccccc2)[C@@H](CO)O1)NCc1ccccn1	nt	-4	nt	nt	nt	nt	nt	nt
COc1ccc(/C=C2/SC(=S)N(NS(=O)(=O)c3ccccc3)C2=O)cc1	0	0	-1	2	-9	nt	nt	nt
CCOc1ccccc1NC(=O)CC1Nc2ccccc2NC1=O (configuration not stated)	0	-1	2	-1	-18	nt	nt	nt
Cc1c(OC(C)C(=O)NCc2ccccn2)ccc2c3c(c(=O)oc12)CCC3 (configuration not stated)	2	43*	0	-3	-10	-8	-5	-3
CCOc1ccc(-n2c(SCC(N)=O)nc3c(c2=O)SCC3)cc1	2	41*	2	-2	-7	-7	9	7
Cc1cc(C)n(-c2ccc(C(=O)Nc3ccc4c(c3)OCO4)cc2)n1	11	44*	3	-7	-63	-8	-8	3
CC(=O)N1CC[C@@H]2[C@@H](CO)N(C)c3ccc(-c4cccc(F)c4)cc3[C@@H]21	nt	56*	nt	nt	nt	3	i	-4
CC(Oc1cccc(Cl)c1)C(=O)Nc1ccccc1N1CCCCC1 (configuration not stated)	34	1	0	-2	-11	nt	nt	nt
Cc1nc2nc(SCC(=O)NCc3ccco3)nn2c(C)c1Cc1c(F)cccc1Cl	21	48*	-1	-4	-21	3	22	-1
CCOC(=O)C1(CCc2ccccc2)CCN(C(=O)CN2CCOC2=O)CC1	-1	59*	1	-1	-15	-4	23	9
C/C=C/c1ccc2c(c1)O[C@@H](CN(C)C(=O)Nc1ccc(F)cc1)[C@@H](C)CN([C@@H](C)CO)S2(=O)=O	nt	55*	nt	nt	nt	-5	i	-14
